Data: PubChem BioAssay AID1422 (Emory University Molecular Libraries Screening Center, 2008)
Values joined by “and” are separate entries in the source; they are usually repeats but may differ in a detail not shown here. Identical values can stand only once. About 1,300 (0.5%) of roughly 260,000 compounds were called active. This is one part of a sample in which actives are shown more often than they occur.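 How the source made its calls: active means percent inhibition above 40 after rounding to a whole number; inactive means the rest.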 Some structures have more than one record in an assay (separate samples or runs), and their calls can disagree.

These compounds were tested against Prostaglandin E2 receptor EP2 subtype (Homo sapiens) (UniProt P43116) (assay: human EP2 receptor antagonists, primary screen, TR-FRET cAMP, C6 glioma cells (AID 1422;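 further: rat C6 glioma host cells with rolipram phosphodiesterase inhibitor present; the protocol text gives 20 µM as final concentration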)). Details: C6 glioma cells expressing human EP2, cAMP TR-FRET; at 25 µM; stronger effect = higher value; cells stimulated with saturating PGE2.
Sequence of Prostaglandin E2 receptor EP2 subtype (Homo sapiens) (P43116 whole entry, looked up): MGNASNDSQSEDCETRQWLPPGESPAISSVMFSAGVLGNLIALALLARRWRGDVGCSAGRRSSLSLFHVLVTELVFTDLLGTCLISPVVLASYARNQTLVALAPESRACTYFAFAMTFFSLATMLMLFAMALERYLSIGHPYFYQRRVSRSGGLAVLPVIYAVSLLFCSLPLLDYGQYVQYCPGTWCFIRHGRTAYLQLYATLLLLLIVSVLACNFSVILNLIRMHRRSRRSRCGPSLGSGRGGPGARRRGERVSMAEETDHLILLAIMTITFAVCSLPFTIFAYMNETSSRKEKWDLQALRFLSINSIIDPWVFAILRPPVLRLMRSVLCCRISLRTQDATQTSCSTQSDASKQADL

Question: With `COc1cc(/C=N/Nc2nc3ccccc3s2)ccc1O` as the compound, how does the inhibition read?
Answer: 16.7% (inactive)

Question: Which inhibition does the source give for `COCCn1c(N2CCCC2)nc2c1c(=O)n(C)c(=O)n2C` here?
Answer: 7.42% (inactive)

Question: For `CCCC(=O)C1CCN(Cc2ccccc2)CC1`, which inhibition is on record?
Answer: 13% (inactive)

Question: With `CC(=O)Nc1ccc(S(=O)(=O)N2CC=C[C@@H]2C(=O)NCCc2ccccc2)cc1` as the compound, how does the inhibition read?
Answer: 8.27% (inactive)

Question: `COc1ccccc1NC(=O)c1sc(NC(=O)c2cccc(C)c2)c(C#N)c1C` was tested. Which inhibition did it give?
Answer: 11.9% (inactive)

Question: With `CC1=CC(C)(C)N(C(=O)CSc2nccn2C)c2cc(C)ccc21` as the compound, how does the inhibition read?
Answer: 17.5% (inactive)

Question: How did the inhibition turn out when `COc1cccc(/C=N/Nc2ncc(C(F)(F)F)cc2Cl)c1O` was run?
Answer: 4.36% (inactive)

Question: For `O=C(O)c1c(Br)c(Br)c(Br)c(Br)c1C1c2ccc(O)cc2Oc2cc(O)ccc21`, which inhibition is on record?
Answer: 46.5% (active)

Question: For `CCN1/C(=C/c2ccc3ccc(C)cc3[n+]2CC)Sc2ccccc21`, which inhibition is on record?
Answer: 49.2% (active)

Question: For `COc1ccccc1NC(=O)CSc1ncnc2sc3c(c12)CCC(C)C3` (stereo not drawn), which inhibition is on record?
Answer: 15.3% (inactive)

Question: `O=C(NC1CCN(Cc2ccccc2)CC1)c1c(F)cccc1F` was tested. Which inhibition did it give?
Answer: 2.64% (inactive)

Question: For `O=C(O)COc1nc(N2CCCCC2)nc(N2CCCCC2)n1`, which inhibition is on record?
Answer: 11.5% (inactive)

Question: With `COc1ccc2[nH]c(=S)cc(C)c2c1` as the compound, how does the inhibition read?
Answer: 7.37% (inactive)

Question: `c1ccc(-c2cc3c(NCC4COc5ccccc5O4)ncnc3s2)cc1` (stereo not drawn) was tested. Which inhibition did it give?
Answer: 99.7% (active)

Question: How did the inhibition turn out when `Clc1ccc(Nc2nc3nonc3n3nnnc23)cc1` was run?
Answer: 91.1% (active)

Question: `COC(=O)c1ccc(-n2nnnc2SCC(=O)NCc2cccs2)cc1` was tested. Which inhibition did it give?
Answer: 10.1% (inactive)

Question: `Cc1ccc(NC(=S)NC(=O)/C=C/c2ccc(Cl)cc2)cc1` was tested. Which inhibition did it give?
Answer: 5.92% (inactive)

Question: How did the inhibition turn out when `CCC(CN1CCC(C)CC1)NC(=O)Cc1c(C)nc(OC)nc1OC` (stereo not drawn) was run?
Answer: 0.46% (inactive)

Question: Which inhibition does the source give for `CCOc1ccc2nc(SCC(=O)OC(C)C)c(C#N)cc2c1` here?
Answer: 10.9% (inactive)

Question: `CCC(c1nnnn1C(C)(C)C)N(Cc1ccccc1)Cc1cc2ccc(C)cc2[nH]c1=O` (stereo not drawn) was tested. Which inhibition did it give?
Answer: 5.18% (inactive)

Question: With `CC(C)(C)NCC[C@@H](O)c1cc(C(F)(F)F)nc2c(C(F)(F)F)cccc12` as the compound, how does the inhibition read?
Answer: 48.9% (active)

Question: With `CC1(C)CC2CC(C)(CN2C(=O)c2ccc(Cl)cc2)C1` (stereo not drawn) as the compound, how does the inhibition read?
Answer: 13.4% (inactive)

Question: Which inhibition does the source give for `CC(C)OCCCNc1ncnc2c1[nH]c1ccc(F)cc12` here?
Answer: 46.2% (active)

Question: `Cc1cccc2cc(CN(Cc3cccs3)Cc3nnnn3C3CCCCC3)c(=O)[nH]c12` was tested. Which inhibition did it give?
Answer: 2.93% (inactive)

Question: How did the inhibition turn out when `Cc1ccc(N2CCCC2=O)cc1S(=O)(=O)NC1CCCNC1=O` (stereo not drawn) was run?
Answer: 5.07% (inactive)

Question: For `CCOc1ccc2nc(SCC(=O)Nc3ccc(OC)cc3)sc2c1`, which inhibition is on record?
Answer: 6.3% (inactive)

Question: Which inhibition does the source give for `CC1=CC(C)(C)N(C(=O)CSc2nnc(-c3ccccc3)o2)c2ccc(C)cc21` here?
Answer: 45.4% (active)

Question: `COc1ccc2nc(Nc3nc(-c4cc5ccccc5oc4=O)cs3)sc2c1` was tested. Which inhibition did it give?
Answer: 6.47% (inactive)

Question: For `CC(C)n1c(SCC(=O)N(Cc2ccccc2)C(C)(C)C)nc2c1c(=O)n(C)c(=O)n2C`, which inhibition is on record?
Answer: 9.83% (inactive)

Question: With `O=c1[nH]c2cc3c(cc2cc1CN(Cc1cccnc1)S(=O)(=O)c1ccc(Cl)cc1)OCCO3` as the compound, how does the inhibition read?
Answer: 19.4% (inactive)

Question: How did the inhibition turn out when `CCCN1C(=O)/C(=C/N(C(C)=O)c2ccccc2)SC1=S` was run?
Answer: 12.5% (inactive)

Question: With `Cc1sc2nc(C(C)C)nc(SCC(=O)NCc3ccccc3)c2c1C` as the compound, how does the inhibition read?
Answer: 4.54% (inactive)

Question: With `Cc1cccc2c(=O)c(C(=O)NN)c[nH]c12` as the compound, how does the inhibition read?
Answer: 5.35% (inactive)

Question: With `Cc1nc2c(c(=O)[nH]1)CCN(C(=O)Cn1c3ccccc3c3ccccc31)C2` as the compound, how does the inhibition read?
Answer: 7.09% (inactive)

Question: For `COc1ccc2c(c1)NC1(CCN(C(=O)c3cnsc3)CC1)c1cccn1-2`, which inhibition is on record?
Answer: 9.97% (inactive)

Question: For `NC(N)=N/N=C/c1ccc(OCc2ccc(Cl)cc2Cl)cc1`, which inhibition is on record?
Answer: 97.3% (active)

Question: Which inhibition does the source give for `CC(NC(=O)Nc1ccccc1)C(c1cccs1)N1CCN(c2ccccc2)CC1` (stereo not drawn) here?
Answer: 6.9% (inactive)

Question: For `COc1ccc(Nc2ncnc3sc(-c4ccccc4)cc23)c(OC)c1`, which inhibition is on record?
Answer: 15.7% (inactive)

Question: `CC1CCN(C(=O)CSc2nc3ccccc3n2Cc2ccccc2)CC1` was tested. Which inhibition did it give?
Answer: 11.6% (inactive)

Question: With `O=C(CN1C(=O)[C@@H]2CCCN2C(=O)c2ccccc21)Nc1ccc2c(c1)OCCO2` as the compound, how does the inhibition read?
Answer: 6.18% (inactive)

Question: For `CC(=O)Nc1cc(C(=O)O)ccc1S(=O)(=O)c1ccc(Cl)cc1`, which inhibition is on record?
Answer: 5.25% (inactive)

Question: With `COc1cc(NC(=O)CSc2nnc3c(n2)[nH]c2ccccc23)cc(OC)c1` as the compound, how does the inhibition read?
Answer: 9.57% (inactive)

Question: `Cn1c(=O)c2cc(S(=O)(=O)NC3(c4ccccc4F)CC3)ccc2n(C)c1=O` was tested. Which inhibition did it give?
Answer: 10.9% (inactive)

Question: `O=C(c1ccncc1)c1ccc([N+](=O)[O-])cc1` was tested. Which inhibition did it give?
Answer: 8.78% (inactive)

Question: Which inhibition does the source give for `CCc1cccc2cc3c(N)c(C(=O)Nc4cc(OC)ccc4OC)sc3nc12` here?
Answer: 5.34% (inactive)

Question: How did the inhibition turn out when `C=COCCNC(=O)Cn1nc(C)n2c(cc3occc32)c1=O` was run?
Answer: 7.9% (inactive)

Question: With `COCC(=O)Nc1cc(C)on1` as the compound, how does the inhibition read?
Answer: 7.17% (inactive)

Question: For `COC(=O)/C=C\C(=O)Nc1cccc([N+](=O)[O-])c1`, which inhibition is on record?
Answer: 113% (active)

Question: Which inhibition does the source give for `Cc1cc2cc3c(cc2n2c(SCC(=O)Nc4ccc(Cl)cc4)nnc12)OCCO3` here?
Answer: 19.1% (inactive)

Question: `Cc1ccc(N(CC(=O)N2CCC(C(N)=O)CC2)S(C)(=O)=O)cc1C` was tested. Which inhibition did it give?
Answer: 15.2% (inactive)

Question: How did the inhibition turn out when `CCc1ccc2nc3sc(C(=O)Nc4nnc(CC)s4)c(N)c3cc2c1` was run?
Answer: 90.2% (active) and 26.4% (inactive)

Question: `O=C(COC(=O)c1cccs1)Nc1ccccc1Cl` was tested. Which inhibition did it give?
Answer: 5.7% (inactive)

Question: `C=CCn1c(NC)nc2c1c(=O)n(C)c(=O)n2C` was tested. Which inhibition did it give?
Answer: 7.03% (inactive)
